Measured values reported in PubChem BioAssay (NCI).
About 79,000 compounds went through this panel and 15% of them were active in at least one assay; those are over-represented in the sample as a whole. A number with no mark means an inactive call. Activity calls are given as the source filed them. Cut-off read from the data, not from the text of the source: active = growth inhibition above about 70%; inactive = the rest.

Experiments:
[1] = NCI Yeast Anticancer Drug Screen. Data for the rad50 strain (AID 155);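 note: 0% = growth of vehicle-only cultures of the same strain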; conditions: S. cerevisiae rad50 strain growth inhibition; at 50.0 µM; stronger effect = higher value
Outline: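 Yeast carrying a defined DNA repair defect were exposed to test compounds, and growth was compared with vehicle-treated controls to give percent inhibition.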

[2] = NCI Yeast Anticancer Drug Screen. Data for the mec2-1 strain (AID 157); conditions: S. cerevisiae mec2-1 strain, at 50.0 µM, stronger effect = higher value
Outline: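 Strain: mec2-1 (DNA repair/cell cycle alteration). Compound exposure, then growth measured; inhibition expressed relative to vehicle.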

[3] = NCI Yeast Anticancer Drug Screen. Data for the sgs1 mgt1 strain (AID 161);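 note: 0% = growth of cultures given vehicle only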; conditions: S. cerevisiae sgs1 mgt1 strain, at 50.0 µM, stronger effect = higher value
Outline: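 Test agents were incubated with a DNA-repair-mutant yeast strain. Growth was then read and compared against vehicle-treated controls.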

[4] = NCI Yeast Anticancer Drug Screen. Data for the cln2 rad14 strain (AID 165);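 note: 0% = growth equal to vehicle treated cultures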; conditions: S. cerevisiae cln2 rad14 strain, at 50.0 µM, stronger effect = higher value
Outline: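 Compounds are applied to the cln2 rad14 yeast strain, and growth is then compared with that of vehicle-treated cultures to give inhibition.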

[5] = NCI Yeast Anticancer Drug Screen. Data for the bub3 strain (AID 167); conditions: S. cerevisiae bub3 mutant strain, at 50.0 µM, stronger effect = higher value
Outline: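 Compounds were applied to a genetically altered yeast strain carrying a cell-cycle control defect. Growth inhibition was scored against vehicle-treated controls.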

[6] = NCI Yeast Anticancer Drug Screen. Data for the mlh1 rad18 strain (AID 175); conditions: S. cerevisiae mlh1 rad18 strain growth inhibition; at 50.0 µM; stronger effect = higher value
Outline: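 Read-out is yeast growth inhibition, calculated against vehicle-only controls. The compound was applied to a strain engineered with DNA damage repair alterations.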

Row | Compound | growth inhibition [1] [%] | growth inhibition [2] | growth inhibition [3] | growth inhibition [4] [%] | growth inhibition [5] | growth inhibition [6] [%]
1 | Cc1cc(C)[n+](C)c(/C=C\c2ccccc2Cl)n1 | 5.2 | -1.7% | 10.6% | 15.2 | -2.5% | 22.1
2 | N#CC(NNC(=O)Cc1ccccc1)c1ccccc1O (stereo not drawn) | 0.8 | -10% | -2.05% | -19.4 | -21.7% | -12.8
3 | Clc1ccccc1C(Nc1ncccn1)Nc1ncccn1 | 11.1 | 15% | -8.05% | -0.25 | 41% | 13.1
4 | CCCCCCCCCCCCCCCC(=O)OCC(=O)O | 14.7 | -16.4% | 23.2% | 10.3 | 15.2% | 1.3
5 | CCN(CC)C(=O)c1ccc[n+](Cc2ccc(Cl)c(Cl)c2)c1 | 3.15 | -8.25% | -8.75% | 6.45 | 1.2% | 9.25
6 | N#Cc1ncn(CCO)c1N | 8.7 | -22.4% | 3.3% | 3.9 | -3.95% | -43.5
7 | COc1cccc(CC2C(=O)N=C(NC(C)=O)N2C)c1OC(C)=O (stereo not drawn) | -35 | -7.4% | -23.6% | -11.7 | -5.65% | -31.2
8 | Cc1ccn2c(CCc3nnc4cc(C)ccn34)nnc2c1 | -1.4 | -33.4% | -42.4% | 0.4 | -26.1% | 12.3
9 | COc1ccc(OC)c(NC(=O)CCCC(=O)C(C#N)c2c(Cl)cccc2Cl)c1 (stereo not drawn) | 8.6 | 5.5% | -5.7% | -8.05 | 9.2% | -3.5
10 | CO[C@@H]1C[C@H]2[C@@H]3CC[C@H]([C@H](C)COC(C)=O)[C@@]3(C)CC[C@@H]2[C@@]2(C)CC[C@H]3C[C@]312 | -4.65 | 5.8% | 1.55% | -9.65 | -1.6% | 5.4
11 | CN1CCCC1 | 2.05 | 8.8% | -2.15% | 1.1 | 16.6% | -8.2
12 | CCOC(=O)C(C(=O)OCC)c1cc(-c2cc3ccccc3o2)oc(=O)c1C#N | 47.7 | 20.5% | 10.2% | 15.8 | -4.15% | 30.1
13 | CC(=O)c1ccc(C)cc1C | 27.9 | 4.35% | 15.3% | 2.65 | 15.4% | 2.95
14 | COc1ccc(-c2nnc3n(C)c4ccccc4n3c2=O)cc1 | 3.25 | 8.55% | 16.4% | 26.5 | 23.4% | -23.2
15 | OCC1=CCCCC1 | 6.95 | 1.85% | -6.65% | 12.7 | -14.5% | 0.25
16 | NC(C(=O)O)C1CCCC1 (stereo not drawn) | 2.8 | -5.1% | -20.8% | -14 | -92.8% | 7.6
17 | O=CNC(NC=O)NC=O | -3.4 | -2.2% | -2.15% | 15.2 | -4.3% | 0.95
18 | CCCCN(CCCC)C(=Nc1ccccc1)N(CCCC)CCCC | -13.2 | -3.4% | -23.8% | 10 | -38.9% | -15.3
19 | O=C(O)CN(CC(=O)O)Cc1ccccc1 | -22.3 | 8.7% | 6.8% | -71.4 | 7.9% | 4.2

Row | Compound | growth inhibition [1] [%] | growth inhibition [2] | growth inhibition [3] | growth inhibition [4] [%] | growth inhibition [5] | growth inhibition [6] [%]
20 | CCOc1ccc(Nc2ncnc3sc4c(c23)CCCC4)cc1 | 10.3 | -1% | -1.15% | 12.7 | 17.2% | 8.9
21 | CC(Nc1ccc(Br)cc1[N+](=O)[O-])C(=O)O (stereo not drawn) | 22.1 | 11.6% | 58.2% | 19.1 | 30.8% | 6.95
22 | CC(CN(C)C)/C(=N\Nc1ccccc1)c1ccccc1 (stereo not drawn) | 16.5 | 10% | 29.2% | 1.1 | -7.85% | 35.4
23 | CCOC(=O)c1ccc2c3c(ccc([N+](=O)[O-])c13)CC2 | -7 | -6.25% | -14% | -1.9 | 18.5% | -8.35
24 | CC1(C)OCC(C2OC3OC(C)(C)OC3C2OP(=O)(N2CC2)N2CC2)O1 (stereo not drawn) | -16.1 | -31.4% | -38.9% | -49.2 | -70.8% | -73.4
25 | O=C(O)C(=Cc1ccc([N+](=O)[O-])cc1)C(=O)O | 11.1 | -21.8% | 5.95% | -7.35 | -0.7% | -11.6
26 | COC(=O)/C=C(C)/C=C/C1OC(C)OCC1O (stereo not drawn) | 7.55 | 2.3% | -3.65% | -8.55 | -5.45% | 5.5
27 | CC1OC(CC(=O)O)CC2=C1C(=O)c1c(O)cccc1C2=O (stereo not drawn) | -6.3 | -8.3% | 17.2% | 0.6 | -14.2% | 10.2
28 | CCCCCc1c(Cl)nc(Cl)nc1Cl | -14.2 | 11.2% | 12.3% | -38.8 | 26.9% | -18.1
29 | Cc1ccccc1NC(=O)Oc1ccc2c(C)cc(=O)oc2c1 | -3 | 12.2% | 14.4% | -17.2 | 14.3% | 24.9
30 | CSC12CC3C(=O)C=C[C@@H](O)[C@@H]3N1C(=O)C1(SC)CC3C(=O)C=C[C@@H](O)[C@@H]3N1C2=O (stereo partly drawn) | 64.3 | 78.2% (active) | 85.1% (active) | 39.8 | 72.8% (active) | 65.2
31 | Oc1ccc2ccccc2c1/C=N\Sc1ccc(Cl)cc1 | 49 | 34.7% | 64.1% | 28.8 | 32.2% | 49
32 | NC(Cc1c(F)c(F)c(F)c(F)c1F)C(=O)O (stereo not drawn) | -2.6 | 2.95% | 11.2% | -11.3 | -12.1% | -7.4
33 | COC(=O)c1cccc2c1cc(Br)c1ccccc12 | 1.75 | 11.6% | 14.2% | -30.4 | 1.35% | 16.3
34 | CC1=COCCO1 | -9.9 | -9.35% | -9.35% | 6.85 | 12.7% | 0.5
35 | C[N+]1(C)CCCC(CN2c3ccccc3Sc3ccccc32)C1 (stereo not drawn) | 10.8 | -3.85% | 7.85% | -13.4 | 5.9% | 15.4
36 | CCCCCC(N)=O | 16.6 | -7.05% | 4.25% | 15.2 | 14.8% | 31.8
37 | CCN1C(=O)CC(SCCSC2CC(=O)N(CC)C2=O)C1=O (stereo not drawn) | 16.7 | -7.7% | 6.25% | -6.55 | 13.7% | -2.45
38 | CC1c2c(cc(=O)n(C)c2O)C(=O)N1C (stereo not drawn) | 2.15 | 0.7% | -7.85% | -6.2 | -9% | -2.85
